# The supplement of paper PMC3334620
# In all, about 33,000 sequences were measured (“E-score (-0.5 to 0.5)”: median about -0.056, highest 2% from about 0.38 on). Many of the other results were omitted from the sample, so the highest values are more common in it than they were.
# Target: Stb4 (UniProt P50104)
# Experiment: PBM E-score (8-mer binding enrichment) (E-score (-0.5 to 0.5)); higher = stronger / more preferred TF binding
# Settings: protein concentration: 200 nM; construct: GST-DNA-binding domain
# Experimental: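 Universal 'all 10-mer' protein binding microarrays (Agilent AMADID 015681) probed with GST-tagged S. cerevisiae TFs (full-length or DBD) made by in vitro transcription/translation (PURExpress), about 100-200 nM. Bound TF was detected with fluorescent anti-GST. Each ungapped 8-mer (which stands for itself and its reverse complement) is scored by the PBM enrichment score (E-score), a modified Wilcoxon-Mann-Whitney statistic from -0.5 to +0.5, computed with the Universal PBM Analysis Suite. Scale: above 0.35 generally sequence-specific binding.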
# Sequence of UniProt P50104 (P50104 whole entry): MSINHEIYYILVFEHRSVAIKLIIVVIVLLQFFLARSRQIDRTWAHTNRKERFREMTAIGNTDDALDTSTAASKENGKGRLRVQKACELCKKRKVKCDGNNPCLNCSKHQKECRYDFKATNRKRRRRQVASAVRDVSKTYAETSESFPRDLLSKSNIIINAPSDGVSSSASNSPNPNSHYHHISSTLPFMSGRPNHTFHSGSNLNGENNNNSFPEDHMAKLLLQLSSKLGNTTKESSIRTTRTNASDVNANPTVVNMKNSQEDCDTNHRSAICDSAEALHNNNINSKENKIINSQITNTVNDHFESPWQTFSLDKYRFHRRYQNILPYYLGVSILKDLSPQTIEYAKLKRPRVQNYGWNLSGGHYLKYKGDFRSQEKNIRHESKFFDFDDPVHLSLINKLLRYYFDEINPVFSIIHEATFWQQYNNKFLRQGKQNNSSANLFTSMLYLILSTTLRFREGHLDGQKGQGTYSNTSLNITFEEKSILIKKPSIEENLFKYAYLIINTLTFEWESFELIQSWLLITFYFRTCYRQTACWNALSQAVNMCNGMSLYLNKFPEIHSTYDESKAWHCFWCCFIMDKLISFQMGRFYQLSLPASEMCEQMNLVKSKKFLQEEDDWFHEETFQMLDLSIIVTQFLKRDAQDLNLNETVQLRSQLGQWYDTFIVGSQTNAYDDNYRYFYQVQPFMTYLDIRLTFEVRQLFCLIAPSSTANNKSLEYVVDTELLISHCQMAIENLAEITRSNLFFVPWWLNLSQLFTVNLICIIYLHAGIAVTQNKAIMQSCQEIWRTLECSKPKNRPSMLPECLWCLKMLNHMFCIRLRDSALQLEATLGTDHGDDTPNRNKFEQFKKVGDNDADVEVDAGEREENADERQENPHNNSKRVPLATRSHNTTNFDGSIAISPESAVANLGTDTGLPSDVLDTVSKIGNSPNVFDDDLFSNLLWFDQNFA
row,Sequence,PBM E-score
1,CCGAAGAA,0.402
2,AGCCGTAT,0.0974
3,ACCCGTTA,0.269
4,AAGAGGTG,-0.0351
5,AACCTCGT,-0.062
6,CCAGACTA,-0.229
7,CACAACGA,0.0887
8,AACCGAGA,0.407
9,CACCCGAG,0.448
10,GCGACCCA,-0.00585
11,CCTCGGAG,0.408
12,CACCCGGA,0.358
13,CGGAAGTC,0.414
14,GGCATGCC,0.156
15,ACGCTCAT,-0.276
16,CCGAACTC,0.374
17,ATTAGGCA,-0.144
18,CAGCTAGC,-0.0222
19,CAGCCTGG,-0.203
20,AATGCCGA,0.415
21,ACGGCCAG,-0.124
22,CACCGGAC,0.215
23,CCGAGAAC,0.414
24,GACTCAGC,-0.191
25,CGGGAACA,0.374

row,Sequence,PBM E-score
1,ATGCTGAG,-0.229
2,ATCGGACA,0.196
3,CGAGCCGC,0.328
4,CACGGACC,0.114
5,TGCTAAAA,-0.205
6,ATCGGGGA,0.243
7,GAAGGCGA,-0.051
8,CCGAGTAG,0.391
9,ATCCGACA,0.442
10,CCGTCGGC,0.329
11,AACTTCGT,-0.177
12,GTCGCAGA,-0.195
13,GCGATTGA,-0.113
14,ACAGACCT,0.00106
15,GCAGCCGC,0.154
16,ATCAAATG,0.129
17,AAGCCTAC,-0.253
18,CCCGAAAA,0.428
19,AGGAACCG,0.263
20,ACTCCTTA,-0.0987
21,GCGTCGGA,0.449
22,ATGTTCCA,-0.0991
23,CCTTCCGA,0.451
24,ACTTGACA,-0.05
25,CACAGCTC,-0.18

row,Sequence,PBM E-score
1,AACGAGAT,0.0091
2,TCATCCAA,-0.191
3,TACTCGGA,0.409
4,CTACTTGC,0.104
5,ATCGGCGA,0.226
6,TATAGACA,-0.192
7,CAGCTCGA,-0.144
8,GAAATAGC,0.0755
9,AATCCCGT,0.303
10,ACCGAGGG,0.27
11,CATTCGTC,-0.0104
12,CGCCGAAG,0.372
13,TCGCATAA,-0.0545
14,CCGGAAAC,0.394
15,CAAGCGAG,0.0404
16,ACTCGGAT,0.467
17,AGGTTGGC,-0.205
18,TGGCCGAA,0.251
19,ATTGCCGG,0.301
20,AGAGCCGA,0.39
21,GATCCCAA,-0.0342
22,AGTAGATA,-0.0337
23,CACCCGAA,0.436
24,GTTTCGGA,0.43
25,AGACGGGA,0.174

row,Sequence,PBM E-score
1,ATTAGTAA,0.076
2,TCACGGCA,0.114
3,CCGAGGGC,0.431
4,GGGTCCGA,0.344
5,CAACCCGA,0.33
6,ACGAGAAC,-0.149
7,TATGCCGA,0.411
8,AAGCTAGG,0.0266
9,ACCCGAAT,0.425
10,GTAGTCAC,-0.16
11,AATACAGT,-0.194
12,CTGATATC,0.136
13,CAACTAGG,-0.0487
14,CGGGTTTC,0.277
15,CTTCTGTC,-0.158
16,TCGCCGAA,0.32
17,CCGGAACA,0.431
18,ATCGGAAA,0.424
19,CGGATCCA,0.36
20,CCCTAAGG,-0.232
21,AGCCGGAT,0.396
22,GGGTCTAA,-0.0158
23,CGTCGGCA,0.38
24,ACTTCGAG,-0.0152
25,AGGATGTA,-0.177

row,Sequence,PBM E-score
1,CTTCCGAA,0.479
2,CATACGGG,0.152
3,CGTCGGAC,0.269
4,ACGGATCC,0.352
5,TATTCGAA,-0.2
6,CGGACAAG,0.138
7,ATGTGCCC,-0.048
8,ACCCGAAG,0.424
9,TCGGGAGA,0.391
10,AATGGAAA,0.0387
11,AGGGATGG,-0.174
12,CGTGCCGA,0.405
13,AAGATGTG,-0.156
14,TGACTCAA,-0.149
15,CCGGCCGA,0.356
16,GGACCCTA,-0.144
17,CAGCTCGC,-0.13
18,ATAAGCGA,0.0555
19,TACCGAGA,0.431
20,GATCGGAC,0.392
21,CATTTGTA,-0.106
22,CTTTCCGA,0.463
23,GTCGAATA,-0.181
24,ACTTCCGG,0.411
25,CGGAAGGA,0.397

row,Sequence,PBM E-score
1,CCGGAAGA,0.389
2,ACTCGGCG,0.326
3,AGGAAGTA,0.112
4,GGGCCGAA,0.314
5,ACGGATTA,0.145
6,ATATCCGC,0.389
7,GCGCCGAA,0.388
8,GCGGATCA,0.196
9,ACGAATCA,-0.0567
10,GTTTGCAA,-0.113
11,AACCGAAA,0.372
12,CGTTCCCC,-0.014
13,CACGGAGC,0.174
14,AGCCGACG,0.353
15,AGGGTAGA,-0.166
16,CGGTCCGA,0.449
17,TCGCGGAA,0.315
18,CCATCGCA,-0.229
19,GTTCCTTA,0.0117
20,GATGCCAC,-0.0531
21,AGGAAAGA,-0.174
22,CAATCCGA,0.403
23,CTGCTAAC,-0.0715
24,AACCGCCG,0.22
25,CCAGCGCC,-0.0109

row,Sequence,PBM E-score
1,CATCAACC,0.00345
2,CGACTAGA,-0.0326
3,CCCGAACC,0.414
4,CGATGGTC,-0.158
5,GCGGGGGA,0.0109
6,ATTGTAGA,-0.132
7,CTTTCCGC,0.324
8,ACGAGAAG,-0.264
9,ATCTCTAA,0.0304
10,CTGATGTC,0.0602
11,AGTCCCGG,0.304
12,ACCCCGGA,0.232
13,CCCTGTGC,-0.0934
14,AGGCTCCC,-0.0221
15,ACGCCAGG,-0.0466
16,GTGCGTCA,-0.101
17,AGGTTGCG,-0.269
18,CAGATCCA,0.0283
19,AACCGATA,0.227
20,CGAGATAG,0.00411
21,ATTGATCG,0.0261
22,AAGTTCCG,0.434
23,TTTCGAAA,-0.307
24,ATCGGACC,0.308
25,CCGCTGAC,0.0389
